# Laboratory results taken from the supplement of paper PMC4466140.
# Key:
# Assay in all cases: SPOT peptide array binding signal intensity (averaged, normalized) (arbitrary units (background-subtracted, floor 0; scale differs between SH3 domains)); higher = stronger binding of the SH3 domain to the peptide
# AgAbp1 = target: AgAbp1
# Summary of the method: (§1)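 The binding signal is the normalized, background-subtracted spot intensity averaged over replicates; its arbitrary units differ between domains. It was obtained by incubating 10 μg/ml GST-fused SH3 domains from four yeast species overnight at 4°C in TBS-based blocking buffer on cellulose membranes with synthetic 15-mer peptides, cysteines replaced by serines, then detecting with anti-GST antibody, HRP anti-mouse secondary and luminol.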
# AgBbc1 = target: AgBbc1
# Summary of the method: as §1
# AgBem1-D1 = target: AgBem1-D1
# Summary of the method: as §1
# AgBzz1-D1 = target: AgBzz1-D1
# Summary of the method: as §1
# AgBzz1-D2 = target: AgBzz1-D2
# Summary of the method: as §1
# AgCyk3 = target: AgCyk3
# Summary of the method: as §1
# AgFus1 = target: AgFus1
# Summary of the method: as §1
# AgHof1 = target: AgHof1
# Summary of the method: as §1
# AgHse1 = target: AgHse1
# Summary of the method: as §1
# AgLsb1 = target: AgLsb1
# Summary of the method: as §1
# AgLsb4 = target: AgLsb4
# Summary of the method: as §1
# AgMyo5 = target: AgMyo5
# Summary of the method: as §1
# AgNbp2 = target: AgNbp2
# Summary of the method: as §1
# AgRvs167 = target: AgRvs167
# Summary of the method: as §1
# AgSho1 = target: AgSho1
# Summary of the method: as §1
# AgSla1-D1-D2 = target: AgSla1-D1-D2
# Summary of the method: as §1
# AgSla1-D3 = target: AgSla1-D3
# Summary of the method: as §1
# CaAbp1-D1 = target: CaAbp1-D1
# Summary of the method: as §1
# CaAbp1-D2 = target: CaAbp1-D2
# Summary of the method: as §1
# CaBbc1 = target: CaBbc1
# Summary of the method: as §1
# CaBem1-D1 = target: CaBem1-D1
# Summary of the method: as §1
# CaBzz1-D1 = target: CaBzz1-D1
# Summary of the method: as §1
# CaBzz1-D2 = target: CaBzz1-D2
# Summary of the method: as §1
# CaCyk3 = target: CaCyk3
# Summary of the method: as §1
# CaFus1 = target: CaFus1
# Summary of the method: as §1
# CaHof1 = target: CaHof1
# Summary of the method: as §1
# CaHse1 = target: CaHse1
# Summary of the method: as §1
# CaLsb1 = target: CaLsb1
# Summary of the method: as §1
# CaLsb4 = target: CaLsb4
# Summary of the method: as §1
# CaMyo5 = target: CaMyo5
# Summary of the method: as §1
# CaNbp2 = target: CaNbp2
# Summary of the method: as §1
# CaRvs167 = target: CaRvs167
# Summary of the method: as §1
# CaRvs167-3 = target: CaRvs167-3
# Summary of the method: as §1
# CaSho1 = target: CaSho1
# Summary of the method: as §1
# CaSla1-D1-D2 = target: CaSla1-D1-D2
# Summary of the method: as §1
# CaSla1-D3 = target: CaSla1-D3
# Summary of the method: as §1
# ScAbp1 = target: ScAbp1
# Summary of the method: as §1
# ScBbc1 = target: ScBbc1
# Summary of the method: as §1
# ScBem1-D1 = target: ScBem1-D1
# Summary of the method: as §1
# ScBzz1-D1 = target: ScBzz1-D1
# Summary of the method: as §1
# ScBzz1-D2 = target: ScBzz1-D2
# Summary of the method: as §1
# ScCyk3 = target: ScCyk3
# Summary of the method: as §1
# ScFus1 = target: ScFus1
# Summary of the method: as §1
# ScHof1 = target: ScHof1
# Summary of the method: as §1
# ScHse1 = target: ScHse1
# Summary of the method: as §1
# ScLsb1 = target: ScLsb1
# Summary of the method: as §1
# ScLsb2 = target: ScLsb2
# Summary of the method: as §1
# ScLsb3 = target: ScLsb3
# Summary of the method: as §1
# ScLsb4 = target: ScLsb4
# Summary of the method: as §1
# ScMyo3 = target: ScMyo3
# Summary of the method: as §1
# ScMyo5 = target: ScMyo5
# Summary of the method: as §1
# ScNbp2 = target: ScNbp2
# Summary of the method: as §1
# ScPex13 = target: ScPex13
# Summary of the method: as §1
# ScRvs167 = target: ScRvs167
# Summary of the method: as §1
# ScSho1 = target: ScSho1
# Summary of the method: as §1
# ScSla1-D1-D2 = target: ScSla1-D1-D2
# Summary of the method: as §1
# ScSla1-D3 = target: ScSla1-D3
# Summary of the method: as §1
# SpAbp1-D1 = target: SpAbp1-D1
# Summary of the method: as §1
# SpBbc1 = target: SpBbc1
# Summary of the method: as §1
# SpBzz1-D1 = target: SpBzz1-D1
# Summary of the method: as §1
# SpBzz1-D2 = target: SpBzz1-D2
# Summary of the method: as §1
# SpCyk3 = target: SpCyk3
# Summary of the method: as §1
# SpHof1 = target: SpHof1
# Summary of the method: as §1
# SpHof1-2 = target: SpHof1-2
# Summary of the method: as §1
# SpHof1-3 = target: SpHof1-3
# Summary of the method: as §1
# SpHse1 = target: SpHse1
# Summary of the method: as §1
# SpLsb1 = target: SpLsb1
# Summary of the method: as §1
# SpLsb4 = target: SpLsb4
# Summary of the method: as §1
# SpMyo1 = target: SpMyo1
# Summary of the method: as §1
# SpNbp2 = target: SpNbp2
# Summary of the method: as §1
# SpPex13 = target: SpPex13
# Summary of the method: as §1
# SpRvs167 = target: SpRvs167
# Summary of the method: as §1
# SpSla1-D1-D2 = target: SpSla1-D1-D2
# Summary of the method: as §1
# SpSla1-D3 = target: SpSla1-D3
# Summary of the method: as §1
binder,measurement,setting,value
LRIKRKPVQTFFEFI,SPOT peptide array binding signal intensity,AgAbp1,76
same,SPOT peptide array binding signal intensity,AgBbc1,24.2
same,SPOT peptide array binding signal intensity,AgBem1-D1,212
same,SPOT peptide array binding signal intensity,AgBzz1-D1,109
same,SPOT peptide array binding signal intensity,AgBzz1-D2,42
same,SPOT peptide array binding signal intensity,AgCyk3,4
same,SPOT peptide array binding signal intensity,AgFus1,398
same,SPOT peptide array binding signal intensity,AgHof1,19.5
same,SPOT peptide array binding signal intensity,AgHse1,960
same,SPOT peptide array binding signal intensity,AgLsb1,1
same,SPOT peptide array binding signal intensity,AgLsb4,136
same,SPOT peptide array binding signal intensity,AgMyo5,0.5
same,SPOT peptide array binding signal intensity,AgNbp2,72
same,SPOT peptide array binding signal intensity,AgRvs167,4.33
same,SPOT peptide array binding signal intensity,AgSho1,49
same,SPOT peptide array binding signal intensity,AgSla1-D1-D2,432
same,SPOT peptide array binding signal intensity,AgSla1-D3,10.5
same,SPOT peptide array binding signal intensity,CaAbp1-D1,816
same,SPOT peptide array binding signal intensity,CaAbp1-D2,948
same,SPOT peptide array binding signal intensity,CaBbc1,91.2
same,SPOT peptide array binding signal intensity,CaBem1-D1,16
same,SPOT peptide array binding signal intensity,CaBzz1-D1,107
same,SPOT peptide array binding signal intensity,CaBzz1-D2,59.2
same,SPOT peptide array binding signal intensity,CaCyk3,18
same,SPOT peptide array binding signal intensity,CaFus1,1010
same,SPOT peptide array binding signal intensity,CaHof1,≤ 0
same,SPOT peptide array binding signal intensity,CaHse1,15
same,SPOT peptide array binding signal intensity,CaLsb1,0.5
same,SPOT peptide array binding signal intensity,CaLsb4,59
same,SPOT peptide array binding signal intensity,CaMyo5,14
same,SPOT peptide array binding signal intensity,CaNbp2,468
same,SPOT peptide array binding signal intensity,CaRvs167,16.5
same,SPOT peptide array binding signal intensity,CaRvs167-3,843
same,SPOT peptide array binding signal intensity,CaSho1,1260
same,SPOT peptide array binding signal intensity,CaSla1-D1-D2,37
same,SPOT peptide array binding signal intensity,CaSla1-D3,37
same,SPOT peptide array binding signal intensity,ScAbp1,355
same,SPOT peptide array binding signal intensity,ScBbc1,6.75
same,SPOT peptide array binding signal intensity,ScBem1-D1,57
same,SPOT peptide array binding signal intensity,ScBzz1-D1,39.5
same,SPOT peptide array binding signal intensity,ScBzz1-D2,49.5
same,SPOT peptide array binding signal intensity,ScCyk3,138
same,SPOT peptide array binding signal intensity,ScFus1,651
same,SPOT peptide array binding signal intensity,ScHof1,5.5
same,SPOT peptide array binding signal intensity,ScHse1,1800
same,SPOT peptide array binding signal intensity,ScLsb1,21.2
same,SPOT peptide array binding signal intensity,ScLsb2,5.5
same,SPOT peptide array binding signal intensity,ScLsb3,156
same,SPOT peptide array binding signal intensity,ScLsb4,23
same,SPOT peptide array binding signal intensity,ScMyo3,7
same,SPOT peptide array binding signal intensity,ScMyo5,1.75
same,SPOT peptide array binding signal intensity,ScNbp2,150
same,SPOT peptide array binding signal intensity,ScPex13,18
same,SPOT peptide array binding signal intensity,ScRvs167,24.2
same,SPOT peptide array binding signal intensity,ScSho1,718
same,SPOT peptide array binding signal intensity,ScSla1-D1-D2,220
same,SPOT peptide array binding signal intensity,ScSla1-D3,14
same,SPOT peptide array binding signal intensity,SpAbp1-D1,228
same,SPOT peptide array binding signal intensity,SpBbc1,5
same,SPOT peptide array binding signal intensity,SpBzz1-D1,128
same,SPOT peptide array binding signal intensity,SpBzz1-D2,0.5
same,SPOT peptide array binding signal intensity,SpCyk3,2
same,SPOT peptide array binding signal intensity,SpHof1,436
same,SPOT peptide array binding signal intensity,SpHof1-2,14
same,SPOT peptide array binding signal intensity,SpHof1-3,784
same,SPOT peptide array binding signal intensity,SpHse1,686
same,SPOT peptide array binding signal intensity,SpLsb1,4.25
same,SPOT peptide array binding signal intensity,SpLsb4,100
same,SPOT peptide array binding signal intensity,SpMyo1,4.5
same,SPOT peptide array binding signal intensity,SpNbp2,370
same,SPOT peptide array binding signal intensity,SpPex13,23.5
same,SPOT peptide array binding signal intensity,SpRvs167,32.5
same,SPOT peptide array binding signal intensity,SpSla1-D1-D2,≤ 0
same,SPOT peptide array binding signal intensity,SpSla1-D3,37
